Where “and” joins values, the source holds several entries; their conditions need not be identical. Equal values may be shown once. The panel holds about 79,000 compounds, 15% with a hit somewhere; the sample as a whole holds those more often. Calls of active or inactive are those of the source. Cut-off read from the data, not from the text of the source: active = growth inhibition above about 70%; inactive = the rest.
Experiments:
[1] = NCI Yeast Anticancer Drug Screen. Data for the rad50 strain (AID 155);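 note: 0% = growth of vehicle-only cultures of the same strain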; conditions: S. cerevisiae rad50 strain growth inhibition, stronger effect = higher value
Outline: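 Compounds were tested on a yeast strain with an engineered DNA damage repair alteration; the reported value is growth inhibition normalised to vehicle treatment.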

[2] = NCI Yeast Anticancer Drug Screen. Data for the mec2-1 strain (AID 157); conditions: S. cerevisiae mec2-1 strain, stronger effect = higher value
Outline: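 mec2-1 yeast strain, carrying an alteration in DNA damage repair or cell cycle control, was exposed to compounds; growth inhibition was measured relative to vehicle-treated controls.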

[3] = NCI Yeast Anticancer Drug Screen. Data for the sgs1 mgt1 strain (AID 161);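 note: 0% = growth of cultures given vehicle only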; conditions: S. cerevisiae sgs1 mgt1 strain, stronger effect = higher value
Outline: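 Compounds are added to genetically altered yeast, and growth is compared with cultures given vehicle alone to give percent inhibition.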

[4] = NCI Yeast Anticancer Drug Screen. Data for the cln2 rad14 strain (AID 165);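 note: 0% = growth equal to vehicle treated cultures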; conditions: S. cerevisiae cln2 rad14 strain, stronger effect = higher value
Outline: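 Yeast carrying cln2 and rad14 alterations (cell cycle control and DNA damage repair) were exposed to compounds. Growth inhibition was measured against vehicle-treated controls.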

[5] = NCI Yeast Anticancer Drug Screen. Data for the bub3 strain (AID 167); conditions: S. cerevisiae bub3 mutant strain, stronger effect = higher value
Outline: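 Growth of a checkpoint-deficient yeast mutant is measured after compound exposure. Values represent inhibition relative to vehicle.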

[6] = NCI Yeast Anticancer Drug Screen. Data for the mlh1 rad18 strain (AID 175); conditions: S. cerevisiae mlh1 rad18 strain growth inhibition, stronger effect = higher value
Outline: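 Growth inhibition of the yeast strain was measured after compound exposure and expressed relative to vehicle-treated controls. The strain carries defined defects in DNA damage repair.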

[7] = at 5.0 µM (retest, dose inferred, filed as 0.5)
[8] = at 50.0 µM (retest, dose inferred, filed as 5.0)

Measured: growth inhibition

CC(=O)OC1C(O)C(C)OC(OC2C(OC(=O)C3CCC4C(C3)OC3(CC(OC(=O)/C=C/c5ccccc5)C(C)CO3)C43CO3)OC(C)C(O)C2OC(C)=O)C1O (stereo not given)
inactive: [1]; [7] -20% | [2]; [7] 10% | [3]; [7] -5% | [4]; [7] 24% | [5]; [7] 6% | [6]; [7] -1%
active: [1]; [8] 96% | [1]; at 50.0 µM 91% | [2]; [8] 98% | [2]; at 50.0 µM 92.7% | [3]; [8] 95% | [3]; at 50.0 µM 93% | [4]; [8] 96% | [4]; at 50.0 µM 90.1% | [5]; [8] 98% | [5]; at 50.0 µM 92.2% | [6]; [8] 97% | [6]; at 50.0 µM 91.6%

O=P(CP(=O)(c1ccccc1)c1ccccc1)(c1ccccc1)c1ccccc1.[CH3][Sn]([CH3])([Cl])[Cl]
inactive: [1]; [7] 6% | [1]; [8] 27% | [1]; at 50.0 µM 21.4% | [2]; [7] 21% | [2]; [8] 9% | [3]; [7] 5% | [3]; [8] 8% | [3]; at 50.0 µM 22.9% | [4]; [7] 3% | [4]; [8] -12% | [4]; at 50.0 µM 8.35% | [5]; [7] 0% | [5]; [8] 8% | [5]; at 50.0 µM 4.25% | [6]; [7] 2% | [6]; [8] 15% | [6]; at 50.0 µM 19.4%
active: [2]; at 50.0 µM 89.3%

Cc1cc(C)[n+](CCOc2ccc(/C(=C(/Cl)c3ccccc3)c3ccccc3)cc2)c(C)c1
active: [1]; [7] 99% | [1]; [8] 99% | [1]; at 50.0 µM 91.7% | [2]; [7] 83% | [2]; [8] 83% | [2]; at 50.0 µM 91.9% | [3]; [7] 73% | [3]; [8] 73% | [3]; at 50.0 µM 92.2% | [4]; [7] 97% | [4]; [8] 97% | [4]; at 50.0 µM 91.7% | [5]; at 50.0 µM 90% | [6]; [7] 82% | [6]; [8] 82% | [6]; at 50.0 µM 89.8%
inactive: [5]; [7] 67% | [5]; [8] 67%

O=[N+]([O-])c1cccc(N=Cc2ccc(N(CCCl)CCCl)cc2)c1
inactive: [1]; [7] 4% | [1]; [8] 53% | [1]; at 50.0 µM 66% | [2]; [7] 2% | [2]; [8] 64% | [2]; at 50.0 µM 21.9% | [3]; [7] 3% | [3]; [8] 63% | [3]; at 50.0 µM 44.4% | [4]; [7] 2% | [4]; [8] 54% | [4]; at 50.0 µM 26.1% | [5]; [7] 3% | [5]; at 50.0 µM 8% | [6]; [7] 7% | [6]; at 50.0 µM 60%
active: [5]; [8] 74% | [6]; [8] 74%

Cc1ccccc1NC(=O)CBr
inactive: [1]; [7] 39% | [2]; [7] 12% | [3]; [7] 37% | [4]; [7] 18% | [5]; [7] -38% | [6]; [7] 37%
active: [1]; [8] 98% | [1]; at 50.0 µM 98.5% | [2]; [8] 99% | [2]; at 50.0 µM 98.6% | [3]; [8] 99% | [3]; at 50.0 µM 99.3% | [4]; [8] 98% | [4]; at 50.0 µM 95.5% | [5]; [8] 99% | [5]; at 50.0 µM 98.2% | [6]; [8] 99% | [6]; at 50.0 µM 98.3%

Nc1nc(N)c(-c2ccc(Cl)c(Cl)c2)c(CCc2ccc(CNC(=O)c3cc(S(=O)(=O)F)ccc3Cl)cc2)n1
active: [2]; at 50.0 µM 96% | [5]; at 50.0 µM 74.7% | [6]; at 50.0 µM 94.5%
inactive: [1]; [7] -4% | [1]; [8] 49% | [1]; at 50.0 µM 50.5% | [2]; [7] -4% | [2]; [8] 54% | [3]; [7] -3% | [3]; [8] 50% | [3]; at 50.0 µM 66.8% | [4]; [7] -7% | [4]; [8] 47% | [4]; at 50.0 µM 12.5% | [5]; [7] -2% | [5]; [8] 45% | [6]; [7] -3% | [6]; [8] 53%

CCC/C=[CH]/[Hg][Cl]
active: [1]; [7] 99% | [1]; [8] 99% | [1]; at 50.0 µM 99.2% | [2]; [7] 100% | [2]; [8] 100% | [2]; at 50.0 µM 99.5% | [3]; [7] 100% | [3]; [8] 99% | [3]; at 50.0 µM 99.5% | [4]; [7] 97% | [4]; [8] 99% | [4]; at 50.0 µM 99.3% | [5]; [7] 99% | [5]; [8] 99% | [5]; at 50.0 µM 99.4% | [6]; [7] 100% | [6]; [8] 99% | [6]; at 50.0 µM 99.4%

S=C(SSC(=S)N1CCCCC1)N1CCCCC1
inactive: [1]; [7] 50% | [1]; at 50.0 µM 9.4% and 16.8% | [2]; [7] 55% | [2]; at 50.0 µM 13.6% and 5.4% | [3]; [7] 48% | [3]; at 50.0 µM 18.5% and 12.8% | [4]; [7] 55% | [4]; at 50.0 µM 24.9% and 19.5% | [5]; at 50.0 µM 9.8% and 4.25% | [6]; [7] 34% | [6]; at 50.0 µM 54.8% and 12.6%
active: [1]; [8] 99% | [2]; [8] 99% | [3]; [8] 99% | [4]; [8] 99% | [5]; [7] 70% | [5]; [8] 99% | [6]; [8] 99%

[Br][Sn]([CH]1CCCCC1)([CH]1CCCCC1)[CH]1CCCCC1
active: [1]; [7] 98% | [1]; [8] 99% | [1]; at 50.0 µM 98.6% | [2]; [7] 100% | [2]; [8] 100% | [2]; at 50.0 µM 99.1% | [3]; [7] 99% | [3]; [8] 99% | [3]; at 50.0 µM 98.5% | [4]; [8] 98% | [4]; at 50.0 µM 98.5% | [5]; [8] 99% | [5]; at 50.0 µM 98.5% | [6]; [7] 99% | [6]; [8] 99% | [6]; at 50.0 µM 98.8%
inactive: [4]; [7] 57% | [5]; [7] 23%

CC(O)C(=O)O.CC(O)C(=O)O.[Ni] (stereo not given)
inactive: [1]; [7] -1% | [1]; [8] 7% | [1]; at 50.0 µM 4.2% | [2]; [7] 5% | [2]; [8] 3% | [2]; at 50.0 µM 19.1% | [3]; [7] -1% | [3]; [8] 4% | [3]; at 50.0 µM 0.95% | [4]; [7] -5% | [4]; [8] -2% | [5]; [7] 1% | [5]; [8] 0% | [5]; at 50.0 µM 18.1% | [6]; [7] -2% | [6]; [8] 12% | [6]; at 50.0 µM 19.4%
active: [4]; at 50.0 µM 74%

NC(=O)CNCc1ccc([As]=O)cc1 (stereo not given)
inactive: [1]; [7] 2% | [1]; [8] 1% | [2]; [7] 3% | [2]; [8] -2% | [2]; at 50.0 µM 50.1% | [3]; [7] 0% | [3]; [8] -2% | [4]; [7] 1% | [4]; [8] 3% | [4]; at 50.0 µM 10.4% | [5]; [7] 3% | [5]; [8] 8% | [6]; [7] 12% | [6]; [8] -6% | [6]; at 50.0 µM 69.5%
active: [1]; at 50.0 µM 72.8% | [3]; at 50.0 µM 71.1% | [5]; at 50.0 µM 74.2%

Fc1cccc(C2N(Cc3ccc(N(CCCl)CCCl)cc3Cl)CCCN2Cc2ccc(N(CCCl)CCCl)cc2Cl)c1
inactive: [1]; [7] -28% | [1]; at 50.0 µM 12.7% | [2]; [7] 15% | [2]; at 50.0 µM 54.5% | [3]; [7] -3% | [3]; at 50.0 µM -18.4% | [4]; [7] -5% | [4]; at 50.0 µM -6.1% | [5]; [7] -2% | [6]; [7] 6% | [6]; at 50.0 µM 9.15%
active: [1]; [8] 92% | [2]; [8] 95% | [3]; [8] 95% | [4]; [8] 93% | [5]; [8] 92% | [5]; at 50.0 µM 83.2% | [6]; [8] 94%

c1ccc(NC2=NCCN2)nc1
inactive: [1]; [7] -4% | [1]; at 50.0 µM 14.4% | [2]; [7] -26% | [2]; at 50.0 µM 34.2% | [3]; [7] 11% | [3]; at 50.0 µM 62.3% | [4]; [7] 24% | [4]; [8] 49% | [4]; at 50.0 µM 0.35% | [5]; [7] -8% | [5]; at 50.0 µM 25.4% | [6]; [7] -13% | [6]; at 50.0 µM 15.2%
active: [1]; [8] 82% | [2]; [8] 99% | [3]; [8] 70% | [5]; [8] 84% | [6]; [8] 98%

CC(C)C1=CC23CCC4C(C)(C(=O)O)CCCC4(C)C2CC1OO3 (stereo not given)
inactive: [1]; [7] 37% | [2]; [7] 10% | [3]; [7] 17% | [4]; [7] 1% | [5]; [7] -3% | [6]; [7] 27%
active: [1]; [8] 91% | [1]; at 50.0 µM 98.2% and 98.8% | [2]; [8] 94% | [2]; at 50.0 µM 93.1% and 98.8% | [3]; [8] 84% | [3]; at 50.0 µM 98.2% and 98.9% | [4]; [8] 78% | [4]; at 50.0 µM 97% and 90.4% | [5]; [8] 80% | [5]; at 50.0 µM 98% and 99.5% | [6]; [8] 89% | [6]; at 50.0 µM 98.5% and 95.2%

C[As](C)SCC1OC2OC(C)(C)OC2C2OC(C)(C)OC12 (stereo not given)
inactive: [1]; [7] 28% | [2]; [7] 21% | [3]; [7] 45% | [4]; [7] 48% | [5]; [7] 44% | [6]; [7] 24%
active: [1]; [8] 97% | [1]; at 50.0 µM 91.5% | [2]; [8] 99% | [2]; at 50.0 µM 92.2% | [3]; [8] 83% | [3]; at 50.0 µM 92.5% | [4]; [8] 73% | [4]; at 50.0 µM 90.1% | [5]; [8] 99% | [5]; at 50.0 µM 91.5% | [6]; [8] 96% | [6]; at 50.0 µM 90.2%
